Source: the supplement of paper PMC3334620
Whole data set: some 33,000 sequences, median “E-score (-0.5 to 0.5)” near -0.012, cut for the highest 2% near 0.27. The full list was thinned out, with the highest values kept by preference.

Each sequence was assayed against T1, Vhr1 (UniProt P40522) (assay: PBM E-score (8-mer binding enrichment) (E-score (-0.5 to 0.5)); higher = stronger / more preferred TF binding). Details: protein concentration: 200 nM; construct: GST-full length.
T1 sequence: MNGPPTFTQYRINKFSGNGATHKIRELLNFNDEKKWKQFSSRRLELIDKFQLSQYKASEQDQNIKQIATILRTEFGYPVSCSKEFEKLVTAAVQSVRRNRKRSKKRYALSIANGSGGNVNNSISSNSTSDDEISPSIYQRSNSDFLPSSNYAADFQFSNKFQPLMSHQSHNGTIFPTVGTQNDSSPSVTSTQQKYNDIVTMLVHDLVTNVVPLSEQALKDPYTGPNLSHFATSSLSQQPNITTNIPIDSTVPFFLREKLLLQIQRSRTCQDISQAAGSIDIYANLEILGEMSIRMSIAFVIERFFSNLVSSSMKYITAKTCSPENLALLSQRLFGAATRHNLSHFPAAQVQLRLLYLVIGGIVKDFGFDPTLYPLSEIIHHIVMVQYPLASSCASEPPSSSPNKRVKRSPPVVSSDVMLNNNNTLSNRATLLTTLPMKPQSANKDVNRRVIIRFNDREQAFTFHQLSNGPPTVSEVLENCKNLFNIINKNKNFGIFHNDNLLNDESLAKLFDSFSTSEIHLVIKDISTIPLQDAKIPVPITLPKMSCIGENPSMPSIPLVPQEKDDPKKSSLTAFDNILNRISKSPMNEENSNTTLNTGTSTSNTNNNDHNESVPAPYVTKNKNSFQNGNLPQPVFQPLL
How it was run: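 Each ungapped eight-base word and its reverse complement, pooled, received an E-score from the Universal PBM Analysis Suite. Underlying scans, normalised with masliner, recorded fluorescent anti-GST bound to GST-tagged yeast transcription factors. These were applied at about 100-200 nM to universal all-10-mer Agilent arrays double-stranded by primer extension.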

| Sequence | PBM E-score |
| --- | --- |
| ACTAGGCT | 0.154 |
| AAAGGTTA | -0.357 |
| CGAGTCAA | 0.278 |
| AGTGAGAC | 0.0195 |
| CCGGGTGA | 0.208 |
| CAACCCGG | -0.116 |
| ATATCTTC | 0.11 |
| ATACTCAC | 0.17 |
| AGCTGCCT | -0.219 |
| CCGCTAGC | -0.266 |
| AAGCACTA | -0.0763 |
| CATGGTTA | 0.215 |
| AAGTCAAG | -0.156 |
| AAAGGCGC | -0.0831 |
| CGTCACTC | -0.0595 |
| AAGTCGAC | 0.17 |
| AGTCAGCA | 0.346 |
| AGTCAGCC | 0.402 |
| ATCTGTAC | 0.0611 |
| CGCTGTTA | -0.0856 |
| GCAGCTTA | -0.0202 |
| CAGTCGTA | 0.132 |
| CATTAGTC | 0.257 |
| ACCCATAC | 0.222 |
| GCAAGTCA | 0.279 |
| ACTAAAAT | -0.0643 |

| Sequence | PBM E-score |
| --- | --- |
| TAAAGCAA | -0.0681 |
| GACACAGC | 0.129 |
| GCCGCCCA | 0.128 |
| AGAGCCTC | -0.228 |
| AGATATGA | 0.161 |
| GCGTGTAA | -0.0131 |
| AATGACAC | 0.0353 |
| ACTAAACG | -0.0382 |
| AGAGAGTC | 0.215 |
| CCGAATGC | -0.0649 |
| CTCAGACC | -0.00267 |
| ACCTGACG | -0.0943 |
| ACACGGAG | -0.0139 |
| CCGTCATC | -0.0774 |
| GGCTCTAA | -0.0817 |
| GCTTAGAA | -0.117 |
| CAATCACC | 0.238 |
| CTAATCAC | 0.27 |
| AGGTAATC | 0.104 |
| AAGTCATA | 0.316 |
| ACGCTCCC | -0.108 |
| CAGTCCGA | 0.126 |
| ACGTGACA | -0.197 |
| AGTAATCC | 0.0334 |
| AGTGATAG | -0.0174 |
| CAGACTAA | 0.117 |

| Sequence | PBM E-score |
| --- | --- |
| GCTGCCAA | -0.0372 |
| GGCCATAC | 0.0276 |
| AGAACTTC | -0.182 |
| GGTGCTGA | 0.042 |
| AAGAAACA | -0.161 |
| AATCATGC | 0.304 |
| GATAGTAA | 0.0876 |
| AGGATCTC | -0.119 |
| CCAGAGCG | -0.145 |
| GACTCGTA | 0.327 |
| AACGAGTA | 0.134 |
| AAAGGTGC | -0.162 |
| ATGACTAC | 0.462 |
| ACCAACCA | 0.163 |
| CATAATCA | 0.308 |
| CATGGTTC | 0.364 |
| CGCACGCC | 0.167 |
| CTGGCTGA | 0.143 |
| ACGGAGTC | 0.408 |
| ATATTATG | 0.324 |
| GTTTCCTA | -0.206 |
| AAACACAT | 0.252 |
| AGGATGGC | 0.124 |
| GGGAATCA | 0.307 |
| CCGACTTC | -0.223 |
| ACTCACCC | 0.391 |

| Sequence | PBM E-score |
| --- | --- |
| TCTACTCA | 0.112 |
| ACCCAGGC | 0.302 |
| GATCATAC | 0.114 |
| CTGAATCA | 0.402 |
| GCTAATCA | 0.262 |
| ATATTATC | 0.0882 |
| CAGCGCAC | -0.152 |
| ACGTCCAT | -0.123 |
| TAGGAAAA | -0.22 |
| AACTCCTA | 0.017 |
| ACACTCAC | 0.281 |
| ATGCTCAG | 0.141 |
| ACTCTCAG | -0.0997 |
| ACGATTCA | 0.112 |
| GGGATCAA | -0.109 |
| ACTCAATG | 0.159 |
| AATCTAGA | -0.14 |
| ACAGGTCC | -0.195 |
| CATCACCC | 0.103 |
| CGGACTTA | -0.189 |
| ATCATATC | 0.3 |
| ACTGGTGG | 0.0234 |
| GCGTCAGC | -0.256 |
| CACTCGTA | -0.0431 |
| AAGCTGGC | -0.163 |
| CCTTGACC | -0.111 |

| Sequence | PBM E-score |
| --- | --- |
| GCAATTCC | -0.163 |
| GATATACA | 0.113 |
| AGTATGAT | 0.271 |
| TCTGCCCA | -0.179 |
| ACTGACTC | 0.421 |
| CCAAAAGA | -0.201 |
| ATCATTAC | 0.274 |
| ACAGTATG | 0.277 |
| CGTTAGAA | -0.323 |
| TGCGCGCA | 0.29 |
| GCCATAGC | -0.0742 |
| AGGTATGA | 0.163 |
| CGTATGAC | 0.142 |
| GAGATTCA | 0.0192 |
| ATCACATA | 0.19 |
| CGGATTGA | 0.132 |
| ATATTATA | 0.058 |
| GTCAGTCA | 0.267 |
| AGCCGCGG | 0.178 |
| ATCATGAA | 0.118 |
| GCATATGA | 0.19 |
| AGTCACTG | 0.384 |
| GAGACTGA | 0.0631 |
| GACTACCC | 0.254 |
| ACCTCACG | -0.0286 |
| GCACCGAC | 0.0173 |

| Sequence | PBM E-score |
| --- | --- |
| ACTCCCAA | 0.112 |
| GGGCTTCA | -0.00484 |
| ACAGTGGA | -0.0091 |
| AGGAGTGG | 0.0494 |
| CGAATCAG | 0.344 |
| CATAGTCG | 0.238 |
| ATTGAAGC | -0.163 |
| CCTCACAA | 0.115 |
| ATTCAGCG | -0.0101 |
| ATGTGTCG | 0.29 |
| ATCTCCAT | 0.0116 |
| ACGTCCAG | -0.147 |
| CACGAATC | 0.288 |
| CTGATTGA | 0.177 |
| TATCACCA | 0.0885 |
| CAAAGCCG | -0.295 |
| GCGAAACC | -0.0227 |
| CCGCGCAA | -0.026 |
| GTCCTTAA | -0.00154 |
| AGTGACAA | 0.0325 |
| AGTCGCAC | 0.296 |
| ACCAGTCT | 0.0104 |
| CCTGAGTA | 0.205 |
| ACTGATCC | 0.0497 |
| AGGAGTCA | 0.479 |
| CGCGGTCC | -0.137 |

| Sequence | PBM E-score |
| --- | --- |
| GCAAACTA | 0.0776 |
| AGTCAGGC | 0.404 |
| ATATATAG | 0.132 |
| CCAATTCG | -0.173 |
| CCAATCAC | 0.179 |
| GGGAGGAC | -0.0865 |
| AGCGCACA | 0.00461 |
| CTTTCAAC | -0.128 |
| ATGCTAAG | -0.0834 |
| CTTGTAAA | -0.0609 |
| AGAGCACG | 0.00968 |
| CTTAAGTA | -0.199 |
| CACTCGCC | 0.147 |
| ACTCACAG | 0.325 |
| CATGTTGA | 0.278 |
| CACTCAGC | 0.044 |
| GGGATTTA | -0.29 |
| TACTACTA | 0.208 |
| CAGACTAC | 0.136 |
| GACTATGC | 0.233 |
